Test [1] can be described thus: inhibition of Brca1/Bard1 split-luciferase complementation, confirmation, counter-screen for Mdm2/MdmX interaction inhibitor project, luminescence, single concentration (AID 504668). The conditions noted are these: Brca1/Bard1 bimolecular luciferase complementation counterscreen, at 8 µM, stronger effect = higher value. For orientation: Counterscreens check selectivity or assay interference.

Test [2] is described as follows: Apaf-1 inhibitors, single-dose retest, confirmation, biochemical, fluorescence, DEVD-Rh110, 20 µM (AID 504614;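 active = mean inhibition of at least 40% at 20 µM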;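 note: plate controls were DMSO wells for no effect and DEVD-CHO caspase inhibitor control wells for full effect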). As to conditions: reconstituted apoptosome, caspase-3 DEVD-Rh110 fluorescence; at 20 µM; stronger effect = higher value.
The nature of test [3]: Rh110 fluorescence interference by putative Apaf-1 inhibitors, confirmation, artefact control for Apaf-1 inhibitor project, biochemical, 20 µM (AID 504615;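 active = signal rise of 40% or more at 20 µM, treated as a fluorescence artifact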). The conditions noted are these: quenched caspase reaction, at 20 µM, stronger effect = higher value.
Test [4] in a line: HIF-2a reporter inhibitor retest, confirmation, luminescence, 786-0 RCC cells (AID 651580;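 active = mean inhibition across four replicates of at least 40 percent at the single tested concentration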). The conditions noted are these: HIF-2a luciferase reporter luminescence, overnight, at 18.8 µM, stronger effect = higher value.
The nature of test [5]: HIF-1a luciferase reporter signal reduction – MiaPaCa-2 cells, single concentration, counter-screen for HIF-2a inhibitor project, confirmation (AID 651589;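 active = mean inhibition of the reporter signal across four replicates at the single tested dose of 50% or more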). The conditions noted are these: MiaPaCa-2 HIF-1a luciferase reporter, desferoxamine, overnight; at 18.8 µM; stronger effect = higher value. In general terms: A reporter such as luciferase makes a cellular process visible.
The target of test [6] is COP9 signalosome complex subunit 5 (Homo sapiens) (UniProt Q92905). The test is described as follows: Csn5 deneddylation inhibitors, confirmation, biochemical, fluorescence polarization, single concentration, SCF-Nedd8OG substrate (AID 720654; in the data active = inhibition above about 50%;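 note: 0% = DMSO with enzyme and 100% = no enzyme wells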). The conditions noted are these: Csn5 deneddylation of SCF-Nedd8OG, 90 min, at 16.6 µM, stronger effect = higher value. Background: In fluorescence polarisation assays a small probe gives low polarisation when free and higher when bound to something large.
Sequence of COP9 signalosome complex subunit 5 (Homo sapiens) (Q92905 whole entry, looked up, one chain of several): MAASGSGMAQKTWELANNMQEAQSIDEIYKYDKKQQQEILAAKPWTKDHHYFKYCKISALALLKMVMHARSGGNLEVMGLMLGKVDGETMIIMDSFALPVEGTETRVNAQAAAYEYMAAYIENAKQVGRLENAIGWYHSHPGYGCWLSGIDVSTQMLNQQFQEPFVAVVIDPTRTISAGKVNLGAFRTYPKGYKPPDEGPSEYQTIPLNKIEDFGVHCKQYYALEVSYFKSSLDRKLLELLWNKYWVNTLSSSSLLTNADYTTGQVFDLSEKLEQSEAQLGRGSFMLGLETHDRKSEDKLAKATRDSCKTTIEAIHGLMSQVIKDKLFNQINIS

Test [7] concerns the target 72 kDa type IV collagenase (Homo sapiens) (UniProt P08253). The test is described as follows: MMP-2 protease inhibition counter-screen, confirmation, counter-screen for CSN deneddylation inhibitor project, biochemical, fluorescence, single concentration (AID 720655;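 active = corrected plate-normalized z-score of 5 or more, or -5 or less, or inhibition of 15% or more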;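 note: plate controls were DMSO wells with enzyme for no effect and buffer wells lacking MMP-2 for full effect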). The conditions noted are these: recombinant MMP-2, FRET substrate fluorescence, 60 min; at 16.6 µM.
Test [8] deals with Prothrombin (Bos taurus) (UniProt P00735). The test is described as follows: bovine thrombin inhibition counter-screen, confirmation, counter-screen for CSN deneddylation inhibitor project, biochemical, fluorescence polarization, single concentration (AID 720656;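 active = inhibition at or above a set limit, with a fluorescence interference ratio between 0.5 and a set maximum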). As to conditions: bovine thrombin cleavage of Ub4-pepOG, at 16.6 µM, stronger effect = higher value.
Sequence of Prothrombin (Bos taurus) (P00735 whole entry, looked up): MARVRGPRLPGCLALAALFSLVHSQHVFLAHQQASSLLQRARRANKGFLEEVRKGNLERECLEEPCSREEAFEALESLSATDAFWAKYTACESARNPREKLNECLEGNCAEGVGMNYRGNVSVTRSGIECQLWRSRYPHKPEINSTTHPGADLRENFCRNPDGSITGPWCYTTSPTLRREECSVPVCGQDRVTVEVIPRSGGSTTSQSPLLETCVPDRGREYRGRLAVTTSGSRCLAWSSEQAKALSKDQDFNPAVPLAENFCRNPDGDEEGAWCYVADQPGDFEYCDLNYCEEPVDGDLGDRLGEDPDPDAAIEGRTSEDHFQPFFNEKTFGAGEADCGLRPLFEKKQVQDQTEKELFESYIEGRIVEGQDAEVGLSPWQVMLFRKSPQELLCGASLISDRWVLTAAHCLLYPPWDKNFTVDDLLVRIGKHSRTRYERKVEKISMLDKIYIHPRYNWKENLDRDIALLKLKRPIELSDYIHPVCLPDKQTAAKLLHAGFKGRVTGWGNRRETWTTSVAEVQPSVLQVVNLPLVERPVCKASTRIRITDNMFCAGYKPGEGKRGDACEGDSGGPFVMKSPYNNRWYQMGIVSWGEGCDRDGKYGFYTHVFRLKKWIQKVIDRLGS
The target in test [9] is Tumor necrosis factor receptor superfamily member 10B (Homo sapiens) (UniProt O14763). Briefly: caspase-8 TRAIL sensitization, hit retest, confirmation, cell-based, NB7+caspase-8, with/without TRAIL, luminescence panel (AID 651596; in the data active = activity above about 50%). The conditions noted are these: NB7 neuroblastoma + caspase-8, TRAIL sensitization, luminescence viability, with TRAIL, mean of runs, at 10 µM, stronger effect = higher value.
Sequence of Tumor necrosis factor receptor superfamily member 10B (Homo sapiens) (O14763 whole entry, looked up): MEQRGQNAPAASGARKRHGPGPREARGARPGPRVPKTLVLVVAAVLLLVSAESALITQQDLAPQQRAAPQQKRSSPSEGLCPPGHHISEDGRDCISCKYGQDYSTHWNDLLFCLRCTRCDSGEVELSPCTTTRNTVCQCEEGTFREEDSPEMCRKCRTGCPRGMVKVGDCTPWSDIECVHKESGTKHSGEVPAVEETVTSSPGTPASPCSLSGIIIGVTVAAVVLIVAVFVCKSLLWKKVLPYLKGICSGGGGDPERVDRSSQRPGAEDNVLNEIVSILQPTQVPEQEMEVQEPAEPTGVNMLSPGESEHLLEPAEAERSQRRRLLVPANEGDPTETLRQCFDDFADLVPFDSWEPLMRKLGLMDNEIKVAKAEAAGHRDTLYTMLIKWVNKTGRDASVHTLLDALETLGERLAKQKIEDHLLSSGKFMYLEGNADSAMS

Experiment in test [10]: as above
The conditions noted are these: NB7 neuroblastoma + caspase-8, without TRAIL, luminescence viability, without TRAIL, mean of runs, at 10 µM.

Test [11] in a line: fluorescence interference of Apaf-1 inhibitor hits, dose response, artefact control for Apaf-1 inhibitor project (AID 588538). As to conditions: fluorescence interference counterscreen, Apaf-1 assay format.
Test [12] addresses PEG-3 (UniProt Q6IN02). Briefly: Peg3 promoter luciferase inhibitors, potency, dose response, cell-based, HeLa, CREF/GAPDH counter-screen panel (AID 624167). As to conditions: CREF/GAPDH counter-screens; HeLa PEG-Prom luciferase reporter, overnight, run 1, dose range 1, at 100 µM (top of the series) unless noted.
Test [13] deals with PEG-3 (UniProt Q6IN02). The description is as above. As to conditions: CREF/GAPDH counter-screens; HeLa PEG-Prom luciferase reporter, overnight, run 2, dose range 1, at 100 µM (top of the series) unless noted.
Sequence of PEG-3 (Q6IN02 whole entry, looked up): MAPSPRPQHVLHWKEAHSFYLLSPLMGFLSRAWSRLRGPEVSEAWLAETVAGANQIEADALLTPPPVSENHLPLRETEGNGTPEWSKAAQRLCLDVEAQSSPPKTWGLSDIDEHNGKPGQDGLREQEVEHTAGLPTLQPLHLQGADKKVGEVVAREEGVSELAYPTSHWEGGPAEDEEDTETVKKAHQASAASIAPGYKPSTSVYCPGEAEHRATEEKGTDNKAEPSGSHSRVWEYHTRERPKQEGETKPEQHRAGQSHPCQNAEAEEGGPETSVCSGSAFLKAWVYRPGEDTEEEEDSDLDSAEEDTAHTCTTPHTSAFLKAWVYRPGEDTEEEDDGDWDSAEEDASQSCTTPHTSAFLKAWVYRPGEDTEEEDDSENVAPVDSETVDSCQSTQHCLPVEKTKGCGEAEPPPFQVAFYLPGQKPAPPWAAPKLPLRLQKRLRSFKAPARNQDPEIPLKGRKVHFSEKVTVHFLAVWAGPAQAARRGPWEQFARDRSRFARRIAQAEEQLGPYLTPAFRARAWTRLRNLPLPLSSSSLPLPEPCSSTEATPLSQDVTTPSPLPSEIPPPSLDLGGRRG
Test [14] has as its system Rat fibroblasts (CREF). Described as above. The conditions noted are these: CREF/GAPDH counter-screens; run 1, dose range 1, at 100 µM (top of the series).
Test [15] concerns Rat fibroblasts (CREF). The description is as above. As to conditions: CREF/GAPDH counter-screens; run 2, dose range 1, at 100 µM (top of the series).

Consider 36 compounds from PubChem BioAssay.

The other results are listed elsewhere or left out. Active and inactive are the calls of the source. Unless noted, the rule behind the calls is not given here.

Sequence of 72 kDa type IV collagenase (Homo sapiens) (P08253 whole entry, looked up): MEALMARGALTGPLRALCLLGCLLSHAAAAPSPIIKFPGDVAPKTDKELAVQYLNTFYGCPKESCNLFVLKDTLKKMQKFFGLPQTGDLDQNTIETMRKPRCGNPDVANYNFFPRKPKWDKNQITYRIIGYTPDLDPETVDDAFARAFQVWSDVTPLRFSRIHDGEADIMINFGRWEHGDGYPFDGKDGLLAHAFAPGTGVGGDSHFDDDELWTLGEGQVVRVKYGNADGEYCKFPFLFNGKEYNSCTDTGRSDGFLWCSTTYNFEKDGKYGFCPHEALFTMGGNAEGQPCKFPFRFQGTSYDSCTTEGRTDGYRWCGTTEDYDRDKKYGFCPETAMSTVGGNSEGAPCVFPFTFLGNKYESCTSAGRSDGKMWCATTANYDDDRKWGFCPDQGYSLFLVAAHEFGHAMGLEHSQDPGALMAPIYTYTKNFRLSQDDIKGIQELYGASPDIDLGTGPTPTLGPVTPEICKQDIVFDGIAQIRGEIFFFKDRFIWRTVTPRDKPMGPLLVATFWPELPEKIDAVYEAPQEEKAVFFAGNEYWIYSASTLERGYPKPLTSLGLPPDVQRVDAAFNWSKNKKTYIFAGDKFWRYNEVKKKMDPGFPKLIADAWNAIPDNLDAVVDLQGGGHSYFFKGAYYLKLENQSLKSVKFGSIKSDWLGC

Usually inhibition stands for the drop in the measured response relative to a control, in per cent. For the compound `COc1ccc2[nH]c3c(N4CCC(O)(c5cccc(C(F)(F)F)c5)CC4)ncnc3c2c1`, in test [1], the inhibition was 32.1% (active).

For `CN1CCN(CCCNC(=O)c2ccc(/C=C3\Oc4ccccc4N(Cc4ccc(Cl)cc4)C3=O)cc2)CC1`, the inhibition in [2] is 39.1% (inactive); in [4] it was -0.07% (inactive); in test [5], 106% (active); in [6] it was -18.2% (inactive); in test [7] it was 11.2% (inactive); in test [8], -9.75% (inactive). In test [3], the activation (fluorescence interference) is 6.39% (inactive). Also, the activity is 41.5% in [9] and 75% in [10]. Turning to `Cc1ccc(O)c(CNCCNCc2cc(C)ccc2O)c1`, the inhibition in [1] was 32.6% (active). Consider `Cc1ccc(N=C2NC(=O)/C(=C/C=C/c3ccco3)S2)cc1C`, for which the inhibition is 26.1% (inactive) in test [2], 25.6% (inactive) in test [6], 13.5% (inactive) in test [7] and 7.38% (inactive) in test [8]. In test [3], the activation (fluorescence interference) is 20.6% (inactive). Take `Clc1ccc(Cn2ncc3c(NCc4ccco4)ncnc32)c(Cl)c1`: the inhibition in test [1] is 31.2% (active).

With `Cc1c(C(=O)Nc2cccc(Cl)c2)oc2ccc(S(=O)(=O)N3CCC4(CC3)OCCO4)cc12`, in test [1], the inhibition was 32.3% (active). In the case of `COc1ccc(NS(=O)(=O)c2cc(NC(=O)c3ccc(Cl)cc3)ccc2N2CCOCC2)cc1`, the inhibition in test [1] is 26.8% (active). As to `COc1cc(NS(=O)(=O)c2ccc(N/C=C(\C#N)c3nc4cc(Cl)ccc4o3)cc2)nc(OC)n1`, the inhibition in test [1] is 35.2% (active). In the case of `NC(=O)c1sc2nc3c(c(-c4ccco4)c2c1N)CCC3`, the inhibition in test [1] was 24.9% (active).

With `Cc1cccc([C@@H]2[C@@H]3C(=O)N(Cc4ccccc4)C(=O)[C@@H]3[C@]3(C)C(=O)N(c4ccc(C(F)(F)F)cc4)C(=O)N23)c1`, in [1], the inhibition was 33.2% (active). The same measure, in the same setting: the value for `Cn1cccc1-c1cc(C(=O)N/N=C/c2cc(Br)ccc2O)[nH]n1` was 25.9% (active).

`Cc1ccc(-n2nc(C)c3c(C)c(CCC(=O)Nc4ccc(CN5CCCC5)cc4)c(C)nc32)cc1`: the inhibition in [1] is 25.5% (active). Take `N/C(=N\NC(=O)c1sccc1OCc1ccc(Cl)cc1Cl)c1ccccn1`: in test [1], the inhibition was 35.1% (active). Take `CCOC(=O)C(CC)(CC)C(=O)/C=C/c1cccc(Br)c1`: in test [1], the inhibition was 29.2% (active). Take `CN1CCN(C(c2ccc(C(F)(F)F)cc2)c2cc(Cl)c3cccnc3c2O)CC1` (centres undefined): in test [1], the inhibition was 24.6% (active). As for `CC(C)C(=O)NC(c1ccco1)c1ccc2cccnc2c1O` (centres undefined), in test [1], the inhibition was 24% (active). With `CCC(=O)NC(c1ccc(OC)cc1)c1cc(Cl)c2cccnc2c1O` (centres undefined), the inhibition in test [1] is 25.5% (active). Consider `CCOc1ccccc1CNC(=O)c1cc2oc3ccccc3c2n1CC`, for which, in [1], the inhibition is 25.6% (active).

`COc1cccc(/C=N/NC(=O)c2cc(-c3cccn3C)n[nH]2)c1O`: the inhibition in [1] is 32.4% (active). `S=c1[nH]nc(-c2cc(-c3ccccc3)n[nH]2)n1/N=C/C(Br)=C/c1ccccc1`: in [1], the inhibition was 24.2% (active). As for `O=S(=O)(c1ccc(Cl)cc1)N1CCN(Cc2ccc(O)c3ncccc23)CC1`, the inhibition in [1] was 25% (active). With `O=C(Nc1nc(-c2ccccn2)cs1)c1ccccc1-n1cnnn1`, the inhibition in test [1] was 29.6% (active). In the case of `CCCC(=O)NC(NC(=S)Nc1ccc(N=Nc2ccccc2)cc1)C(Cl)(Cl)Cl` (centres undefined), the inhibition in [1] was 32.4% (active). The same measure, in the same setting: the value for `CCc1ccc(S(=O)(=O)/N=C2\C=C(Nc3ccc(C(=O)O)cc3)C(=O)c3ccccc32)cc1` was 33.2% (active). Usually IC50 stands for the midpoint of a concentration-inhibition curve. As for `O=C(CCNS(=O)(=O)c1ccccc1)NCCSc1ccc(Br)cc1`, the inhibition in [2] is 40% (active). Moreover, the activation (fluorescence interference) in test [3] was 5.12% (inactive). The IC50 in test [11] is > 100 µM (inactive). Take `COCCNC(=O)Nc1ccc2nc(-c3ccco3)c(-c3ccco3)nc2c1`: the figures for the inhibition in [2], in test [4] and in [5] were 40.9% (active), -38.7% (inactive) and 8.69% (inactive), respectively. Besides, in test [3], the activation (fluorescence interference) is -1.4% (inactive). Moreover, the IC50 in [11] is > 100 µM (inactive). Consider `C/C(=N\NC(=O)c1cccc2ccccc12)c1ccccn1`, for which the inhibition in [1] was 29.9% (active). Turning to `Cn1c(C(=O)NCc2cccs2)cc2oc3ccccc3c21`, the inhibition in [1] was 27.7% (active).

For `O=C(N/N=C/c1ccccc1O)c1cccc(C(F)(F)F)c1`, the inhibition in [1] was 35.8% (active). On the same count and under the same terms, the value for `CC(C)(C)c1cc(NCCCn2ccnc2)n2ncc(-c3ccc(Cl)cc3)c2n1` was 34.9% (active); that for `Cc1ccc(C(=O)Nc2nc(-c3ccccn3)cs2)s1` was 34.6% (active); that for `Cc1cccc(NS(=O)(=O)c2ccc(C)c(C(=O)OCC(=O)Nc3cc(C)on3)c2)c1` was 32.1% (active). In the case of `CC(C)(C)c1ccc(Cn2c(=O)cnc3ccccc32)cc1`, the inhibition in test [1] was 25.9% (active); in test [12] it was 100%; in test [13], 100%; in [14], 98.2%; in test [15], 84.5%.

Consider `O=C1C(=C2SCCCS2)CC/C1=C\c1ccc(F)cc1`, for which the inhibition in test [1] is 25.5% (active). `C=C(C)Cn1c(SCC(=O)N/N=C/c2c(O)ccc3ccccc23)nc2ccccc2c1=O`: the results for the inhibition in test [1], in [12] and in [13] were 31.4% (active), 54.6% and 7.84%, respectively. Regarding `Cc1ccc2oc(/N=C(\N)NC(=O)C(C)(C)C)nc2c1`, the inhibition was 31.8% (active) in test [1]; 98% in test [12]; 94.5% in test [13]; 82.5% in [14]; 79.9% in [15].
